Laboratory results from publication PMC11006913.

Experiments:
ALX4 [1] = biological target: ALX4 (Homo sapiens, UniProt Q9H161 200-286); assay: PBM; 200 nM protein, PBS; conditions: dsDNA, one strand shown
ALX4 [2] = biological target: ALX4 (Homo sapiens, UniProt Q9H161 200-286, Q225E); assay: PBM; 200 nM protein, PBS; conditions: dsDNA, one strand shown
Chain of ALX4 (Homo sapiens, UniProt Q9H161 200-286, Q225E) (Q9H161 200-286 Q225E): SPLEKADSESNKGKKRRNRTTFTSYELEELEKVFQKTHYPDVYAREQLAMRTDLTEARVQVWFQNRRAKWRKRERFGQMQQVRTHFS

Chain of ALX4 (Homo sapiens, UniProt Q9H161 200-286) (Q9H161 200-286): as the sequence (Q9H161 200-286 Q225E) above, with E26Q counted along it

Sequence	binding signal (ALX4 [1])	binding signal (ALX4 [2])
AAGCCGGC	7.99 upbm affinity estimate (log intensity, higher = more binding, comparable within an allelic series)	8.26 upbm affinity estimate (log intensity, higher = more binding, comparable within an allelic series)
CCCGGAAG	7.9 upbm affinity estimate (log intensity, higher = more binding, comparable within an allelic series)	8.04 upbm affinity estimate (log intensity, higher = more binding, comparable within an allelic series)
CTCTAGGA	8.21 upbm affinity estimate (log intensity, higher = more binding, comparable within an allelic series)	8.12 upbm affinity estimate (log intensity, higher = more binding, comparable within an allelic series)
CGGCGGGC	8.42 upbm affinity estimate (log intensity, higher = more binding, comparable within an allelic series)	8.3 upbm affinity estimate (log intensity, higher = more binding, comparable within an allelic series)
AATTTTGA	11.1 upbm affinity estimate (log intensity, higher = more binding, comparable within an allelic series)	10.2 upbm affinity estimate (log intensity, higher = more binding, comparable within an allelic series)
GGCATGCC	8.37 upbm affinity estimate (log intensity, higher = more binding, comparable within an allelic series)	8.31 upbm affinity estimate (log intensity, higher = more binding, comparable within an allelic series)
ATAACCAA	10.1 upbm affinity estimate (log intensity, higher = more binding, comparable within an allelic series)	9.6 upbm affinity estimate (log intensity, higher = more binding, comparable within an allelic series)
CCCCTCTC	8.15 upbm affinity estimate (log intensity, higher = more binding, comparable within an allelic series)	8.2 upbm affinity estimate (log intensity, higher = more binding, comparable within an allelic series)
AGCAGCTC	8.01 upbm affinity estimate (log intensity, higher = more binding, comparable within an allelic series)	8.09 upbm affinity estimate (log intensity, higher = more binding, comparable within an allelic series)
CAGTCGCC	8.23 upbm affinity estimate (log intensity, higher = more binding, comparable within an allelic series)	8.19 upbm affinity estimate (log intensity, higher = more binding, comparable within an allelic series)
CCGCGAAG	8.14 upbm affinity estimate (log intensity, higher = more binding, comparable within an allelic series)	8.32 upbm affinity estimate (log intensity, higher = more binding, comparable within an allelic series)
AACTTACA	9.85 upbm affinity estimate (log intensity, higher = more binding, comparable within an allelic series)	9.42 upbm affinity estimate (log intensity, higher = more binding, comparable within an allelic series)
ATCAATCA	11.7 upbm affinity estimate (log intensity, higher = more binding, comparable within an allelic series)	10.5 upbm affinity estimate (log intensity, higher = more binding, comparable within an allelic series)
GAGGGAGC	8.04 upbm affinity estimate (log intensity, higher = more binding, comparable within an allelic series)	8.01 upbm affinity estimate (log intensity, higher = more binding, comparable within an allelic series)
ATAATACA	11.1 upbm affinity estimate (log intensity, higher = more binding, comparable within an allelic series)	10.4 upbm affinity estimate (log intensity, higher = more binding, comparable within an allelic series)
CGGATGTC	8.26 upbm affinity estimate (log intensity, higher = more binding, comparable within an allelic series)	8.17 upbm affinity estimate (log intensity, higher = more binding, comparable within an allelic series)
CCCTTCCA	8.25 upbm affinity estimate (log intensity, higher = more binding, comparable within an allelic series)	8.35 upbm affinity estimate (log intensity, higher = more binding, comparable within an allelic series)
ATTACGAA	11.4 upbm affinity estimate (log intensity, higher = more binding, comparable within an allelic series)	10.3 upbm affinity estimate (log intensity, higher = more binding, comparable within an allelic series)
CCGTCCCC	8.07 upbm affinity estimate (log intensity, higher = more binding, comparable within an allelic series)	8.31 upbm affinity estimate (log intensity, higher = more binding, comparable within an allelic series)
TAAATTTA	12.2 upbm affinity estimate (log intensity, higher = more binding, comparable within an allelic series)	11 upbm affinity estimate (log intensity, higher = more binding, comparable within an allelic series)
GCATTTGA	9.56 upbm affinity estimate (log intensity, higher = more binding, comparable within an allelic series)	9.16 upbm affinity estimate (log intensity, higher = more binding, comparable within an allelic series)
CGCCCTTC	8.03 upbm affinity estimate (log intensity, higher = more binding, comparable within an allelic series)	8.24 upbm affinity estimate (log intensity, higher = more binding, comparable within an allelic series)
